Compounds with a hit are over-represented: about 7.2% of the library has one in this group of screens.
VLA-4 inh: inhibition in a human VLA-4 binding assay. VLA-4 expressing cells, ligand binding flow cytometry. inhibition, % (about 7 µM as worked out from the volumes in the protocol). AID 2557. 330,000 compounds, 0.2% hits; in the data active means inhibition above about 50%
Bfl-1 A1 inh: inhibitors of the anti-apoptotic protein A1, read as caspase activation; AID 2462; caspase activation, % (no concentration beside the values); MEF A1-2A-BIM cells, Caspase-Glo 3/7 luminescence, 3 h; percent of clofoctol response, vehicle zero; 330,000 compounds, 0.066% hits;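 active means over half of replicate activation scores above 10%, or exactly half above 10 with the replicate mean above 10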
ALR inh: blocks human ALR sulfhydryl oxidase activity | P55789 | inhibition, % (concentration not given with the values) | 290,000 compounds, 3.8% hits | AID 485317 | purified ALR, DTT oxidation, H2O2 HRP-luminol luminescence;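 active means mean replicate inhibition above about 79%, with every replicate also reaching it, limit read from the data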
AHR activator: human AHR activation; P35869; 320,000 compounds, 2.5% hits; AHR-responsive luciferase reporter cells, luminescence; AID 2796; activation, % at 5 µM; in the data active means activation above about 47%;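 further: 0% = vehicle wells and 100% = reference agonist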
Target sequence (P35869 whole entry, looked up): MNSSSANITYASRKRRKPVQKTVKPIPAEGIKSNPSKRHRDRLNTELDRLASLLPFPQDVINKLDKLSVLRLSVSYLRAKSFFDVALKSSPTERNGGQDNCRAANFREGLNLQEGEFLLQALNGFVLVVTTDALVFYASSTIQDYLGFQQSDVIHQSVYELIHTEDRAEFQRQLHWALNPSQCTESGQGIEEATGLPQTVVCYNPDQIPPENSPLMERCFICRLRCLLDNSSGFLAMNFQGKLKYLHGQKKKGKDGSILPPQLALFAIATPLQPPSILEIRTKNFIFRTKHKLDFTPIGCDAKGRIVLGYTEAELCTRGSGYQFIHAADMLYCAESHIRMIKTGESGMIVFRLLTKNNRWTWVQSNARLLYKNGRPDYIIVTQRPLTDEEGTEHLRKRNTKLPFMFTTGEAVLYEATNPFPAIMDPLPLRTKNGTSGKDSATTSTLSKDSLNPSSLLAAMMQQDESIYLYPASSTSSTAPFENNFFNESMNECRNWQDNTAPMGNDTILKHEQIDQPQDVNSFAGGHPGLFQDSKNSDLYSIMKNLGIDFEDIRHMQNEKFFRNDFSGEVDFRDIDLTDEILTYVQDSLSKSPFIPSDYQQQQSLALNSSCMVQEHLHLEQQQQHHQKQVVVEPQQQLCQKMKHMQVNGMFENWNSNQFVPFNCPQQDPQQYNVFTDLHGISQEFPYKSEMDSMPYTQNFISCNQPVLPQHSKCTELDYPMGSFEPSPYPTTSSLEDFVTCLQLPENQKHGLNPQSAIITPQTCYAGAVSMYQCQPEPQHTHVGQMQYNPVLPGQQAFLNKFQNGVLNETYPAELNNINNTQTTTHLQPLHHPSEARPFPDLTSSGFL
Efflux pump mplx: inhibitors of Candida antifungal efflux pumps expressed in yeast; S. cerevisiae Candida pump triplex, Nile Red efflux; inhibition, % at 10 µM; 330,000 compounds, 0.44% hits; AID 485275;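 active means plate passing quality check with inhibition over a set limit, or well fluorescence over plate mean plus 4 SD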;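 further: Nile Red retained in pooled yeast measured as flow cytometry median fluorescence; 0% = buffer negative control and 100% = Enniatin B positive control; higher means more Nile Red kept so more efflux inhibition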
Mot1-301 SUMO: blocks SUMOylation pathway, rescuing yeast Mot1-301 growth | AID 2716 | growth rescue, % at 18.8 µM | 320,000 compounds, 1% hits | S. cerevisiae Mot1-301 growth rescue, ATP luminescence, 38.5C; percent above DMSO median, 100 means doubled;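 active means every valid replicate shows activation above 250% relative to neutral control wells; inactive means the rest, any valid replicate at or below 250%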;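 further: OY570 slx delta 5 strain wells were the positive control but not used for scaling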
VLA-4 mod pick: human VLA-4 allosteric modulation in cherry picked compounds; shares compounds with VLA-4 inh; U937 cells, HUTS-21 LIBS mAb binding, flow cytometry; LDV ligand present at threefold Kd; inhibition, % at 6.7 µM; 1,300 compounds, 2% hits; in the data active means inhibition above about 40%;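 further: 0% = ligand without compound and 100% = no ligand background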
Starred values were filed as active, the others as inactive; · = no result given.

SMILES | VLA-4 inh | Bfl-1 A1 inh | ALR inh | AHR activator | Efflux pump mplx | Mot1-301 SUMO | VLA-4 mod pick
COCCNC(=O)c1ccc(S(=O)(=O)N2CCCc3ccccc32)cc1 | -9.6 | -0.4 | · | 0.2 | -0.1 | -6.0 | 5.7
COc1cccc(Nc2nc(-c3sc(NC(=O)c4ccco4)nc3C)cs2)c1 | 6.8 | -1.8 | 22.2 | 46.0 | 0.2 | 0.4 | ·
O=C(COC(=O)CC(c1ccccc1)c1ccccc1)Nc1c(F)cccc1F | 10.4 | 0.7 | · | 15.6 | 0.5 | -13.4 | ·
Cn1cc(C(=O)N/N=C/C=C/c2ccccc2)ccc1=O | 44.5 | 0.2 | -9.2 | 9.0 | -0.4 | -6.5 | 7.0
COc1cc(NC(=O)N2CCNC2=O)cc(C(=O)Nc2cccc(C(F)(F)F)c2)c1 | 14.4 | 2.3 | -16.4 | 7.7 | -0.1 | -13.2 | 13.6
CC(C)CC(C(=O)NC(C)(C)C)N(Cc1cccs1)C(=O)c1snc(C(N)=O)c1N (stereo not given) | 2.9 | 0.2 | -6.3 | 2.4 | 0.2 | · | ·
COc1cccc(/C=C/C(=O)OCC(=O)N(C)CC(=O)Nc2ccccc2Cl)c1OC | -2.7 | 0.2 | -2.1 | 1.3 | 0.1 | -8.1 | ·
COc1ccc(NC(=O)CCN2C(=O)c3cccc([N+](=O)[O-])c3C2=O)cc1 | 51.0* | 1.2 | -11.1 | -0.1 | 0.2 | 2.0 | -3.5
Cc1ccc(C(=C2C3C=CC2C2C(=O)NC(=O)C32)c2ccc(C)cc2)cc1 (stereo not given) | 55.8* | -0.4 | -5.6 | -0.8 | 0.1 | 16.8 | 6.5
Cc1cc(/C=C2\SC(=O)N(C)C2=O)c(C)n1-c1ccc(O)cc1 | 2.6 | -0.9 | 14.9 | -1.4 | 0.1 | 19.4 | ·
COC(=O)c1ccc(C(=S)N2CCCCC2)cc1 | 57.3* | 0.8 | -2.5 | -1.3 | 0.1 | · | 4.4
CC1CCN(C(=O)CCNS(=O)(=O)c2ccc3c(c2)c(=O)n(C)c(=O)n3C)CC1 | 9.2 | -0.9 | -3.7 | -1.3 | 0.1 | -0.9 | ·
CCCC(=O)Nc1cccc(Oc2nc(C)cc(C)c2C#N)c1 | 88.9* | -1.2 | · | 58.4* | 0.1 | -10.8 | 0.6
Cc1ccc2nc(SCC(=O)Nc3ccc4c(c3)CCC4)[nH]c2c1 | -16.0 | 0.2 | · | 42.0 | -0.2 | 5.0 | ·
Cc1ccc(Cl)cc1Nc1nc(-c2sc(NC(=O)c3ccccc3)nc2C)cs1 | -9.9 | 0.6 | -6.4 | 36.0 | 0.1 | -39.3 | ·
Cn1c(-c2ccco2)n[nH]c1=S | -25.0 | 1.6 | 16.9 | -0.6 | -0.2 | 16.4 | ·
C/C(N)=C(/C#N)C(=O)COC(=O)CNS(=O)(=O)c1ccc(F)c(F)c1F | -2.4 | 1.1 | -19.8 | -1.0 | 0.1 | -2.2 | ·
COc1ccc(Cl)cc1NC(=S)N1CC(C)OC(C)C1 (stereo not given) | -1.0 | -0.4 | -36.6 | 9.8 | 0.1 | -1.3 | ·
CCN(CC)S(=O)(=O)c1cccc(C(=O)OCC(=O)Nc2ccccc2OC(F)F)c1 | -0.9 | 0.2 | · | -0.9 | -0.1 | -5.1 | 0.4
CCCCCCCC(=O)NNC(=O)Cc1ccccc1 | -0.2 | 0.2 | -8.5 | -0.2 | 0.1 | 9.2 | ·
CCCCN(C)C(=O)C(Cc1ccccc1)NS(=O)(=O)c1ccc2c(c1)CCC(=O)N2 (stereo not given) | 54.3* | 0.0 | -16.6 | 0.6 | 0.0 | 4.8 | -2.2
COc1ccc(Cl)cc1NC(=O)CN(C)C(=O)Cn1c(=O)oc2ccccc21 | -16.8 | -0.2 | 29.7 | 2.6 | 0.4 | 78.9 | -2.1
C[C@H]1COC(=O)[C@H](Cc2ccc(F)cc2)C/C=C\C[C@H](CC(=O)N(CCO)Cc2ccccc2)C(=O)N1 | 112.9* | -0.4 | -4.0 | -2.1 | 0.1 | -21.0 | 5.7
COc1cc(C)cc(OC)c1OCC(=O)Nc1cc(C)on1 | -4.7 | 1.5 | 15.7 | -2.4 | 0.0 | 9.3 | ·
COc1cc(C)nc(-n2nc(C)cc2OC)n1 | -8.2 | 0.6 | -23.9 | -0.2 | 0.0 | -7.2 | 0.0
SMILES | VLA-4 inh | Bfl-1 A1 inh | ALR inh | AHR activator | Efflux pump mplx | Mot1-301 SUMO | VLA-4 mod pick
Cc1cccc2nc(CSc3nnc4ccccn34)cn12 | -1.3 | 0.1 | -2.8 | 5.7 | -0.1 | 2.2 | ·
O=C(NCCc1ccc(F)cc1)C1CCN(C(=O)Nc2ccccc2)CC1 | 58.2* | 0.7 | · | -0.6 | 0.1 | -2.3 | -0.1
O=C(Nc1cccc(-c2cnc3ccccc3n2)c1)c1ccccc1 | 2.4 | -0.8 | -1.8 | 9.5 | -0.2 | 36.3 | ·
O=C(Nc1ccc(Cl)cc1)OCc1cncs1 | 0.9 | 0.3 | · | -0.2 | 0.0 | -2.1 | -9.5
Cc1c(-n2c(O)c(C3=c4ccccc4=NC3=O)sc2=O)c(=O)n(-c2ccccc2)n1C | -11.0 | 0.5 | -2.4 | 9.7 | 0.0 | -14.8 | ·
COc1cccc2cc(C(=O)Nc3ccc(S(=O)(=O)NCC4CCCO4)cc3)c(=O)oc12 (stereo not given) | -14.1 | -6.2 | 17.2 | -0.8 | -0.1 | 6.6 | ·
COc1cccc(-n2c(Cc3cc(=O)[nH]c(=O)[nH]3)nnc2SCC(=O)N2CCC(C)CC2)c1 | 17.3 | 1.3 | -13.6 | 4.8 | 0.5 | · | 4.7
CCN1CCN(Cc2ccc(NC(=O)c3cc(NC(=O)N4CCNC4=O)cc(OC)c3)cc2C(F)(F)F)CC1 | 55.2* | -0.5 | 0.3 | 0.9 | -0.1 | 102.8 | -2.1
COC(=O)c1ccc(C)c(NC(=O)c2ccc(Cl)c([N+](=O)[O-])c2)c1 | 53.8* | -0.7 | -7.1 | 0.2 | 0.3 | 9.2 | -15.1
CCC1CN(C(=O)Nc2cccc(C)c2)c2cc(C)ccc2O1 (stereo not given) | 12.9 | 0.1 | -1.9 | 8.7 | -0.1 | 19.1 | ·
COc1ccc(C(=O)N2CCC(C(=O)Nc3ccccc3OC)CC2)cc1 | 57.0* | 0.3 | -0.6 | 2.8 | 0.3 | -10.7 | -2.1
COc1cccc(NC(=O)CCN2C(=O)c3cccc([N+](=O)[O-])c3C2=O)c1 | -1.0 | 0.8 | -66.5 | 0.6 | -0.3 | -9.5 | ·
CCOC(=O)c1cnc2c(C)cccc2c1Nc1cccc(C(=O)O)c1 | 14.2 | 0.7 | -4.0 | 0.9 | -0.1 | 133.4 | ·
C=CCn1c(O)c(C2=c3ccccc3=NC2=O)c2ccccc21 | 51.3* | 0.6 | -5.2 | 30.9 | -0.1 | 29.1 | -0.1
CCn1c2ccccc2c2cc(NC(=O)COc3ccc(OC)cc3)ccc21 | -6.3 | 0.6 | -6.4 | 28.5 | -0.1 | -0.4 | ·
COc1c(/C=N/NC(=O)[C@H]2C[C@@H]2c2ccccc2)c(CCN(C)C(C)=O)cc2c1OCO2 | 4.1 | -0.4 | · | 32.7 | 0.2 | -11.8 | ·
O=C(Nc1ccc(F)cc1)C1CCN(C(=O)c2ccc(F)cc2)CC1 | 2.9 | -0.1 | 1.9 | -1.0 | 0.0 | 3.5 | 0.0
N#Cc1c(-c2ccc(Cl)cc2Cl)nc2n(c1=O)CCS2 | 92.0* | -0.6 | · | 1.5 | 0.1 | 191.5 | -6.7
COc1ccc(-n2c(Cc3cc(=O)[nH]c(=O)[nH]3)nnc2SCC(=O)N2CCC(C)CC2)cc1 | 10.4 | -0.8 | -5.0 | 0.7 | 0.1 | 6.6 | 0.3
COc1ccc(C(C)=O)cc1COC(=O)CNC(=O)c1cc(C)cc(C)c1 | 52.9* | 1.0 | 1.5 | 3.3 | 0.1 | -5.7 | -4.8
